Source: PubChem
ELG1 genotox: genotoxicity induction in ELG1-luciferase HEK293T cells; HEK293T ELG1-luciferase reporter, luminescence, 16 h; Potency, µM (highest dose often 46 µM), without a hit: top-dose activity change, positive = activation, hits mostly activators; 1.3% of 330,000 active; AID 504466; note: % of control where 0% means no effect; nearly all actives have a fitted effect of over 60% in size
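Reporter readout depends on ELG1 protein level, which increases with genetic stress. After 16 hr compound exposure at 37 °C, luciferase activity was quantified using ONE-Glo.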
ELG1 DNA repair: inhibitors of ELG1-dependent DNA repair in HEK293T cells; 2.3% of 330,000 active; HEK293T ELG1-luciferase reporter, luminescence, 16 h; DNA damage induced by 5-fluorouridine; AID 504467; Potency, µM (top dose mostly 46.1 µM), for the others: top-dose activity change, negative = inhibition, actives largely listed as inhibitors; note: % is set by controls: 0 for no effect and ±100 for the full control effect; nearly all actives have a fitted effect of over 55% in size
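Luminescence from the luciferase reporter, measured 30 min after ONE-Glo reagent at room temperature, was the read-out. Beforehand, 2,000 cells per well were exposed for 16 hr at 37 °C to 5-fluorouridine together with compound or vehicle.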
Rab9 prom act: activators of Rab9 promoter | Huh7 Rab9 promoter-luciferase reporter, luminescence, 24 h | Potency, µM (series often up to 9.22 µM), without a hit: top-dose activation, negative = inhibition, actives largely listed as activators | 2.8% of 320,000 active; note: % of control where 0% means no effect; nearly all actives have a fitted effect of over 60% in size
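Luminescence read-out: Huh7 cells stably expressing Rab9-luciferase, treated 24 h with compound at 37 °C, then lysed with luciferase reagent for 10 min at ambient before reading.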
NPC1 promoter act: NPC1 promoter activation; Potency, µM (titrated, usually from 9.22 µM), for the others: at the highest dose activation, usual class: activators; 2.4% of 320,000 active; AID 485313; Huh7 NPC1 promoter luciferase reporter, 24 h; note: % of control where 0% means no effect; nearly all actives have a fitted effect of over 60% in size
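Luciferase expression driven by the NPC1 promoter was measured in stably transfected Huh7 cells after a 24 h compound incubation, using a luciferase reagent and a luminescence read.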
SMN2 splice up: SMN2 splice variant enhancement | HEK293 SMN2-luciferase splicing reporter, luminescence, 30-36 h | Potency, µM (doses to about 46.1 µM), for inactives: at the top dose activity change, positive = activation, most hits filed as activators | 2.8% of 210,000 active | AID 1458; note: % of control where 0% means no effect; nearly all actives have a fitted effect of over 55% in size
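HEK293 cells carry an SMN2 minigene-luciferase reporter in which exon 7 inclusion puts luciferase in frame. Cells were seeded at 2000 cells/well, attached for 10-12 hours, then exposed to compounds for 30-36 hours at 37C before ONE-Glo luminescence.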
FLuc counter: firefly luciferase modulation, counter-screen for miR-21 project; purified FLuc, Km substrates, luminescence inhibition; P08659; Potency, µM (series often up to 57.5 µM), for inactives: at the highest dose activity change, negative = inhibition, usual class: inhibitors; 6.9% of 360,000 active;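 note: plate controls were vehicle for no effect and reference inhibitor for full effect; nearly all actives have a fitted effect of over 55% in size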
Target sequence (P08659 whole entry, looked up): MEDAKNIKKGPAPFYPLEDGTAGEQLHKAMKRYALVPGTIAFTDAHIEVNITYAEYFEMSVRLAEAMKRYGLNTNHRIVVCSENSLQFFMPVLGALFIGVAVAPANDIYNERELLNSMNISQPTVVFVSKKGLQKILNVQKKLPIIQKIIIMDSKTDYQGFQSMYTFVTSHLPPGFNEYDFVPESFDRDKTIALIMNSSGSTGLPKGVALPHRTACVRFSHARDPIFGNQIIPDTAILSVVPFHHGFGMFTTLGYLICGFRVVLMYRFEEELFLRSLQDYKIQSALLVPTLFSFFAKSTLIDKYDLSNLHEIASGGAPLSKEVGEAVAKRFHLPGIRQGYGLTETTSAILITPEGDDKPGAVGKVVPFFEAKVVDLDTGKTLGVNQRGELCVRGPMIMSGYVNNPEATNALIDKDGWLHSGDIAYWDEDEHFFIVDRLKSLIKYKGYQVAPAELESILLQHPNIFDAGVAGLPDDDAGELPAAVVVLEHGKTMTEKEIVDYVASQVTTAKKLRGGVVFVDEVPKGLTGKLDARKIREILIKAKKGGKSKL
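Biochemical qHTS of compounds, final roughly 60 µM downward over six points, against 10 nM purified firefly luciferase using Km concentrations of substrates (10 uM D-luciferin, 10 uM ATP) in Tris acetate pH 7.5 buffer; luminescence output.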
Numbers without * were called inactive; u = inconclusive; x = no result shown. Compounds with a hit are over-represented: about 9.2% of the library has one in this group of screens. Calls come from the whole dose curve; as a rule, active = well fitted curve in the direction sought with a large enough effect; inconclusive = small, poorly fitted or top-dose-only effect, or another doubt; inactive = no such curve, though single readings can be large; an effect the other way counts as inactive or inconclusive. Potency is the fitted concentration of half-maximal effect.

SMILES | ELG1 genotox | ELG1 DNA repair | Rab9 prom act | NPC1 promoter act | SMN2 splice up | FLuc counter
Cc1cc(C)c(NC(=O)Cn2c(=O)n(CCC(=O)NCc3ccccc3Cl)c(=O)c3sccc32)c(C)c1 | x | x | x | x | 0% | 5%
O=c1ccc(/C=C/c2ccccc2)nn1Cc1ccccc1 | -1% | -6% | 1% | 1% | -17% | -1%
O=C(O)CSc1cc(C(=O)c2ccccc2O)cn2c(=O)c3c(-c4ccccc4)csc3nc12 | 0% | -15% | 1% | -4% | -2% | 15µM*
CC(C)=CCC/C(C)=C/C=O | x | x | x | x | -3% | x
CC1CCCCN1C(=O)CSc1nnc(-c2ccccc2O)o1 (configuration not stated) | 5.2µM* | u | 3.5µM* | 2.8µM* | x | 21µM*
O=C(c1cc(Sc2cccc(Cl)c2)nc2ccccc12)N1CCN(c2ccccn2)CC1 | -17% | 21µM* | -2% | -1% | -66% | -13%
Cc1cc(C)c2c(SC(C)C)nc(N)nc2n1 | 3% | 5% | -9% | -5% | x | -9%
O=C(NCC1CCCO1)c1cc(-c2ccncc2)nc2ccccc12 (configuration not stated) | -1% | 1% | 2% | -2% | x | 1%
CC(C)CCC(C(=O)NC(C)c1ccccc1)C(=O)NC(C)c1ccccc1 (configuration not stated) | -1% | 1% | -3% | 0% | x | 0%
COc1ccc(-c2nc3ccccc3s2)cc1NC(=O)COc1ccc(C)cc1 | x | x | x | x | 1.3µM* | -2%
COc1ccc(C(=O)NN)cc1 | 1% | u | -1% | -3% | x | -10%
O=C(/C=C\Nc1ccc2c(c1)OCO2)c1cccs1 | 1µM* | u | 0.56µM* | 1.4µM* | x | 0.12µM*
Cc1c(CC(=O)N[C@@H](C)C(=O)O)c(=O)oc2cc3oc4c(c3cc12)CCCC4 | -3% | 2% | 1% | 0% | x | 17µM*
CC1CCN(c2nc3c(c(=O)n(C)c(=O)n3C)n2CCSc2nc3ccccc3s2)CC1 | -23% | 23µM* | 3% | 0% | -21% | 2%
Cc1ccc(/C=C(\C#N)c2nc3ccccc3c(=O)[nH]2)cc1 | x | x | x | x | 1% | -1%
CCCn1c(/N=C/c2c[nH]c3ccccc23)nc2ccccc21 | -1% | 2% | 0% | 3% | -17% | 2.7µM*
S=C(Nc1cccnc1)Nc1cccc2cnccc12 | -14% | -17% | 10% | -5% | -27% | u
Cc1ccc(-c2nc3cnccn3c2Nc2ccc3c(c2)OCO3)cc1 | -4% | u | 2% | 2% | -2% | u
Nc1cc(Nc2ccc(Br)cc2)nc(N)n1 | u | u | u | 3.5µM* | x | 13µM*
CC(C)(C)OC(=O)N1CCC(c2c(C(=O)NCCN3CCOCC3)cnn2-c2cccc(F)c2)CC1 | x | x | x | x | x | -3%
COc1ccccc1C(=O)Oc1ccccc1C(=O)Nc1ccccc1 | -1% | u | 26% | 15% | x | u
CCOC(=O)c1cc2c(C)n(-c3ccc(OCC)cc3)c(C)c2cc(C(=O)OCC)c1=O | 1% | 13% | 0% | 0% | 6% | -13%
COc1ccc(OCc2cc(C(=O)NCC(C)Oc3cccnc3)no2)c(Cl)c1 (configuration not stated) | 6% | 24% | u | u | x | 15µM*
Cc1cc(N2CCN(c3ccccc3F)CC2)nc2cc(O)ccc12 | 7% | u | 10% | 3% | -15% | 15µM*
Cc1cc(Cl)ccc1N=c1ssnc1Cl | -23% | 16µM* | -1% | 0% | -23% | u
SMILES | ELG1 genotox | ELG1 DNA repair | Rab9 prom act | NPC1 promoter act | SMN2 splice up | FLuc counter
Cc1ccc(-n2ncc3c(N4CCN(C)CC4)ncnc32)cc1C | x | x | x | x | x | 4.3µM*
CCCCCC(=O)Nc1cccc(C2=NOC3(C2)C[C@H](C(N)=O)N(C(=O)COc2ccc(Cl)cc2)C3)c1 (some centres not stated) | -15% | 7.3µM* | -6% | -9% | x | -16%
COc1ccc(NC(=O)c2ccc3c(c2)C(=O)N(CC2CCCO2)C3=O)cc1 (configuration not stated) | -1% | 1% | -5% | -7% | x | u
CN(C)c1ccc(NC(N)=S)cc1 | 0% | 3% | -6% | 2% | u | 4%
COc1ccc(CC(=O)NCCc2sc(-c3cccc(F)c3)nc2C)cc1 | x | x | x | x | x | -7%
CN(C)c1ccc(/C=N/NC(=O)c2sccc2-n2cccc2)cc1 | -1% | u | 4µM* | u | 20% | u
COC(=O)c1ccc(C(=O)N=c2sccn2C)cc1 | u | u | 2.8µM* | 2.8µM* | x | 15µM*
O=C(Nc1ccc2c(c1)ncn2C1CCCCC1)c1ccco1 | u | u | 3.5µM* | u | 23% | 13µM*
COc1ccc(-c2cccc(-c3cc(=O)oc4cc(OC)cc(OC)c34)c2)cc1 | 14% | u | x | x | x | x
CCOC(=O)c1cccc(NC(=O)c2cccnc2)c1 | -4% | 11% | 0% | 10% | -8% | -5%
COc1cc(/C=C2\NC(=S)N(C)C2=O)ccc1O | 9% | 3% | 1% | -8% | -1% | -9%
CSCCC(NC(=O)c1ccc(Cl)cc1Cl)C(=O)N(C)Cc1nc2ccccc2c(=O)[nH]1 (configuration not stated) | -3% | -9% | -4% | -2% | x | u
